# According to article PMC5540273 (PLoS ONE, 2017):
# System: ACVR1
# Conditions: concentration: 1 μM, replicates: in singlicate; n = 1
# 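Further: KINOMEscan kinase panel screen.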
row,Compound,%Inh [%]
1,COc1cccc(NC(=O)NCCNc2ccnc(Nc3ccc(F)cc3)n2)c1 [GSK1379879],0
2,CS(=O)(=O)c1cccc(CNc2nc(Nc3ccc4c(c3)CCC(=O)N4)ncc2C(F)(F)F)c1,0
3,c1ccc(Oc2ccc(Nc3ccnc4cc(-c5ccc(CN6CCCCC6)o5)ccc34)cc2)nc1 [GW567143],0
4,COC(=O)Nc1nc2cc(Oc3ccc(NC(=O)Nc4cccc(SC)c4)cc3)ccc2[nH]1.Cl [GW697999],0
5,Nc1ncc(-c2ccc3nccc(-c4ccncc4)c3c2)cc1S(=O)(=O)N1CCCCC1 [GSK1693850],53
6,Cc1ccc(-c2ccc3occ(-c4ccc(S(C)=O)cc4)c3c2)nn1 (stereo not shown),0
7,CC(C)NCC(Cc1ccccc1)NC(=O)c1cc(Br)c(-c2ccnc3[nH]ccc23)s1.Cl.Cl (stereo not shown) [GSK1383281],0
8,Cc1ccc(Nc2ccnc(Nc3ccc(C)c(F)c3)n2)cc1O.Cl [GW582868],88
9,Nc1cccc(-c2ccc3c(N)n[nH]c3c2)c1 [GSK2193613],11
10,CN1CCN(Cc2ccc(NC(=O)Nc3ccc(N(C)c4ccnc(Nc5ccc(CS(C)(=O)=O)cc5)n4)cc3)cc2)CC1.Cl [GW827654],58
11,Cc1ccc(NC(=O)c2ccc(Cl)c(Cl)c2)cc1-c1ccc(C(=O)Nc2ccncc2)cc1 [GSK1398460],6
12,CN(c1ccc(NC(=O)N2CCN(CCCN3CCOCC3)CC2)cc1)c1ccnc(Nc2ccc(CS(C)(=O)=O)cc2)n1.Cl [GW830899],0
13,CSc1ccc(NC2=C(c3ccc(Cl)cc3)C(=O)NC2=O)cc1 [SB-317658],0
14,O=C(Nc1n[nH]c2nc(-c3ccccc3)ccc12)C1CC1 [SB-708999],6
15,COc1cc(Nc2ccnc3cc(-c4ccncc4)ccc23)cc(OC)c1OC.Cl [GW494610],99.5
16,Cc1ccc(O)cc1Nc1ccnc2ccc(C(C)(C)C)cc12 [GW856805],24
17,Cc1ccc(NC(=O)c2ccnc(N3CCCCC3)c2)cc1-c1ccc(C(=O)NCC2CC2)cc1 [GW775610],0
18,Cc1cc(-c2ccnc(Nc3cccc(C#N)c3)n2)cc(C)c1O [GSK1440913],96.5
19,Cl.Cl.NCC(NC(=O)c1cc(-c2cccnc2)c(-c2ccnc3[nH]ccc23)s1)c1ccccc1 (stereo not shown) [GSK1323434],19

row,Compound,%Inh [%]
1,COc1ccc(C2=C(Nc3cccc(O)c3)C(=O)NC2=O)cc1 [SB-390766],0
2,COC(=O)Nc1nc2ccc(Oc3ccc(NC(=O)Nc4cc(C(F)(F)F)ccc4F)cc3)cc2[nH]1.Cl [GW654607],0
3,O=C(Nc1n[nH]c2nc(-c3cccc(O)c3)ccc12)C1CC1 [SB-711805],32
4,N#Cc1cnc2cc(-c3cnc(CNCCN4CCOCC4)s3)ccc2c1Nc1ccc(Oc2ccccc2)cc1 [GW664114],0
5,CN(C)CCNS(=O)(=O)c1ccc(-c2ccnc3[nH]ccc23)cc1 [GSK977620],0
6,CN(C)c1ncnc2nc[nH]c12 [SKF-31736],1
7,COc1ccc(NC(=O)c2ccoc2)cc1-c1ccc(C(=O)NCC2CC2)cc1 [GW810437],0
8,O=C(Nc1c(F)cccc1F)c1cc(C(=O)c2ccccc2F)c[nH]1 [GSK1326180],0
9,Cn1cc(-c2cnc(N)c3c(-c4ccc5c(c4)CCN5C(=O)Cc4ccccc4)csc23)cn1 [GSK2593074],7
10,O=C(O)C(F)(F)F.O=c1[nH]ccc2nc(N[C@@H]3CCNC3)nc(Nc3cc(Cl)cc(Cl)c3)c12 [GSK2188764],0
11,CN(c1ccc(NC(=O)Nc2cccc(Cl)c2)cc1)c1ccnc(N)n1.Cl [GW830707],0
12,Cn1cc(-c2ccc3c(c2)CCN3C(=O)Cc2cc(F)cc(F)c2F)c2c(N)ncnc21 [GSK2634140],0
13,CC(C)(C)c1ccc(C(=O)Nc2cn3cc(-n4ccnc4)ccc3n2)cc1,0
14,CC(C)c1nc(-c2cccc(NS(=O)(=O)c3c(F)cccc3F)c2)c(-c2ccnc(Nc3ccc(N4CCOCC4)nc3)n2)s1.Cl [GSK1723980],95.9
15,O=C1NC(=O)C(c2ccccc2Cl)=C1Nc1cccc(Cl)c1 [SB-342409],12
16,CCn1c(-c2nonc2N)nc2c(-c3ccccc3)ncc(OCCCN)c21.O=C(O)C(F)(F)F.O=C(O)C(F)(F)F [GSK260205],38
17,COc1ccc(C)c(Nc2ccnc(Nc3ccc(-c4cnc[nH]4)cc3)n2)c1.Cl [GW784041],99
18,CN(c1ccc(F)c(NC(=O)c2cccc(OC(C)(C)C#N)c2Cl)c1)c1ccc2nc(NC(=O)C3CC3)sc2n1,0
